Test results: PubChem BioAssay (NCATS)
Records with an inconclusive call do not appear. Where a call stands in place of a potency, no number is given. Calls of active or inactive are those of the source. Unless noted, calls follow the shape of the full dose curve.

Tests used:
[1] = Inducers of the Endoplasmic Reticulum Stress Response (ERSR) in human glioma: Validation (AID 504836; active = well fitted curve in the direction sought with a large enough effect; an effect the other way counts as inactive or inconclusive)
In short: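 ERSR induction read as luciferase luminescence (Bright-Glo, 10 min at room temperature) in stably transfected human U87-MG glioma cells exposed to compounds for 16 h, using GRP78 as sensor.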

[2] = Primary qHTS for inhibitors of SARS-S pseudo-typed particle cell entry (AID 1479145); also: series mostly up to about 57 µM; nearly all actives have a fitted effect of over 45% in size
[3] = target: Nuclear receptor subfamily 1 group I member 3 (Homo sapiens) (UniProt Q14994); test: Primary qHTS for antagonist of constitutive androstane receptor (CAR) against the NCATS DSHEA and TCM libraries (AID 1794836; active = well fitted curve in the direction sought with a large enough effect; an effect the other way counts as inactive or inconclusive;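 also: HepG2 cells stably expressing hCAR with CYP2B6 luciferase reporter stimulated by CITCO; series mostly up to about 40 µM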)
In short: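 Antagonist mode: CAR reporter luminescence (ONE-Glo) in HepG2-CYP2B6-hCAR cells stimulated with 48 uM CITCO (final) over 24 h at 37 C, compounds titrated; viability read first by CellTiter-Fluor fluorescence.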

[4] = Confirmatory qHTS for VERO E6 Cytotoxicity Assay: Counterscreen for SARS-CoV-2 CPE Assay (AID 1508605); also: nearly all actives have a fitted effect of over 60% in size; also: potency is read from the fitted curve at half-maximal effect
[5] = VSVG counterscreen qHTS to identify inhibitors of SARS-CoV-2 cell entry (AID 1645847); also: potency is read from the fitted curve at half-maximal effect; nearly all actives have a fitted effect of over 65% in size
In short: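 Expi293F/hACE2 cells, overnight plating; cpd 1 h, 37C/5% CO2; + VSV-G PP (MLV pseudotyping), 48 h; supernatant removed, Bright-Glo luciferase read. Norm: VSV-G PP and bald PP wells.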

[6] = target: Cytochrome P450 3A4 (Homo sapiens) (UniProt P08684); test: qHTS Assay for Activators of Cytochrome P450 3A4 (AID 885; active = well fitted curve in the direction sought with a large enough effect; an effect the other way counts as inactive or inconclusive; also: nearly all actives have a fitted effect of over 65% in size)
In short: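 20nM CYP3A4 + 25uM Luciferin-PPXE (=KM), 200mM KPO4; cpd 10 min RT; NADPH regen, 60 min RT; stop w/ detection buffer, 20 min; luminescence. Normalized to 57 uM ketoconazole.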

[7] = S16 Schwann cell PMP22 intronic element firefly luciferase assay (AID 624032; active = well fitted curve in the direction sought with a large enough effect; an effect the other way counts as inactive or inconclusive; also: potency is read from the fitted curve at half-maximal effect; nearly all actives have a fitted effect of over 30% in size)
In short: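 Luciferase reporter of PMP22 intronic-element expression in stably transfected S16 rat Schwann cells, read by ONE-Glo luminescence after 24 h compound exposure at 37 C. Activity scaled between DMSO (0%) and positive-control PTC124; concentration-effect curves quality-classified.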

[8] = target: Alpha-galactosidase (Coffea arabica) (UniProt Q42656); test: Counterscreen for Glucocerebrosidase Inhibitors: qHTS Assay for Coffee Bean alpha-Galactosidase at pH 4.5 (AID 957; active = well fitted curve in the direction sought with a large enough effect; an effect the other way counts as inactive or inconclusive; also: series mostly up to about 77 µM)
In short: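 Green coffee bean enzyme (2 nM final) was incubated with compounds (0.7 nM to 77 uM) and 4-methylumbelliferyl alpha-D-galactopyranoside (80 uM final) in 50 mM citric acid, 0.005% Tween-20, pH 4.5, 20 min at room temperature; AC50 from Hill fits.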

[9] = Primary qHTS for Huh7 cytotoxicity: counterscreen for inhibitors of MERS-S pseudotyped particle cell entry (AID 1479147); details: outcome: dose series up to 57.1 µM unless noted
[10] = Primary qHTS for inhibitors of MERS-S pseudo-typed particle cell entry (AID 1479149); also: nearly all actives have a fitted effect of over 60% in size
[11] = Primary qHTS for Vero E6 cytotoxicity: counterscreen for inhibitors of SARS-S pseudo-typed particle cell entry (AID 1479150); details: outcome: dose series up to 57.1 µM unless noted
[12] = Confirmatory qHTS to identify inhibitors of SARS-CoV-2 cell entry (AID 1645844); also: potency is read from the fitted curve at half-maximal effect; nearly all actives have a fitted effect of over 45% in size
In short: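 Luminescence from a luciferase reporter, read 48 hr after pseudotyped-particle addition, gives entry signal, normalised to spike-bearing PP wells and bald PP lacking fusion protein wells. Cells are Expi293F stably expressing human ACE2, compound-pretreated 1 hr.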

Sequence of Cytochrome P450 3A4 (Homo sapiens) (P08684 whole entry, looked up): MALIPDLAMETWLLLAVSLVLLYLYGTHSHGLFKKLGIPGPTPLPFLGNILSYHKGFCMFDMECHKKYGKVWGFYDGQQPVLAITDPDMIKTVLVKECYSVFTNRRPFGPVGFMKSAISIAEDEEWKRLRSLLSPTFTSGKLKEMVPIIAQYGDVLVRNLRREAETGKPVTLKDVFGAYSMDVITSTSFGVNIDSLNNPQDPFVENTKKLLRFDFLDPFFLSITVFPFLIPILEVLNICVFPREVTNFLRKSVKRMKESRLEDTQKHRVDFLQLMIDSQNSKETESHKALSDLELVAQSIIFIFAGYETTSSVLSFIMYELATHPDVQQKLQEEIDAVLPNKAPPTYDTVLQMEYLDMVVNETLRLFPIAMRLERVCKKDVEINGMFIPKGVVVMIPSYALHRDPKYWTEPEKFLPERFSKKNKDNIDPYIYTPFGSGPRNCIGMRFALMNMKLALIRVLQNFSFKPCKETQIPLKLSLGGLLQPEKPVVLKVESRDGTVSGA
Sequence of Nuclear receptor subfamily 1 group I member 3 (Homo sapiens) (Q14994 whole entry, looked up): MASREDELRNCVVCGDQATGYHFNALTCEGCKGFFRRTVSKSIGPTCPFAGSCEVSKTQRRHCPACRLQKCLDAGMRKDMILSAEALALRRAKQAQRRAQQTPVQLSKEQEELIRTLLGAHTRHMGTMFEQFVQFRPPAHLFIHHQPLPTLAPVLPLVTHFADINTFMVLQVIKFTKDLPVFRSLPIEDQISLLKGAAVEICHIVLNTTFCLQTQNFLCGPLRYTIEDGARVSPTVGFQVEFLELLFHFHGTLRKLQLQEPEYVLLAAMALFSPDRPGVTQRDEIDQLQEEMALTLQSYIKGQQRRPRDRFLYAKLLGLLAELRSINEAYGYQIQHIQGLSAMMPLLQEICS
Sequence of Alpha-galactosidase (Coffea arabica) (Q42656 whole entry, looked up): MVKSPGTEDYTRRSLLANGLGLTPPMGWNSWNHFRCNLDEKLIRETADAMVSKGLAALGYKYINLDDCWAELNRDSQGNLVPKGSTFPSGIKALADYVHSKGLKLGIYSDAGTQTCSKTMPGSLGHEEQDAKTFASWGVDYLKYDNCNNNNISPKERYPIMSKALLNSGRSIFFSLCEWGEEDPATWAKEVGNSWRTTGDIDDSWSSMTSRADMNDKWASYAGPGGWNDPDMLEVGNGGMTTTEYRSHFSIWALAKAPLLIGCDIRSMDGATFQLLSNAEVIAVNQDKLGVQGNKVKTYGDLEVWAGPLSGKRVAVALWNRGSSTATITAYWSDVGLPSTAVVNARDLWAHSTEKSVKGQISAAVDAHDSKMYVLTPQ

For `NC[C@@H]1O[C@H](C23CC4CC(CC(C4)C2)C3)Cc2c1ccc(O)c2O`, the outcome [1] was “inactive”.

In the case of `CCN(CC)CCCCCCCCOC(=O)c1cc(OC)c(OC)c(OC)c1`, the outcome [1] is reported as “inactive”.

For `Cc1ncc(C[n+]2csc(CCO)c2C)c(N)n1`, the Potency [2] was “inactive” and the Potency [3] was “inactive”.

With `CC#CCn1c(N2CCC[C@@H](N)C2)nc2c1c(=O)n(Cc1nc(C)c3ccccc3n1)c(=O)n2C` the Potency [2] was “inactive”.

With `CC(C)(C)Cn1c(N)nc2ccc(-c3[nH]c(C(C)(C)C)nc3-c3ccc(F)cc3)nc21` the Potency [4] was 11200 nM (active).

In the case of `NC(=O)c1cccc2cn(-c3ccc([C@@H]4CCCNC4)cc3)nc12`, the Potency [4] is reported as “inactive” and the Potency [5] is reported as 2150 nM (active).

In the case of `CCC(C(=O)O)C1CCC(C)C(C(C)C(O)C(C)C(=O)C(CC)C2OC3(C=CC(O)[C@@]4(CC[C@](C)(C5CC[C@@](O)(CC)C(C)O5)O4)O3)C(C)CC2C)O1` (stereo not given in full), the Potency [6] is reported as “inactive” and the Potency [7] is reported as 361 nM (active).

In the case of `O=c1[nH]c2cc(Cl)c(Cl)cc2[nH]c1=O`, the outcome [8] is reported as “inactive”.

With `C[C@H](CCC(=O)O)[C@H]1CC[C@H]2[C@H]3[C@@H](CC[C@]12C)[C@@]1(C)CC[C@@H](O)C[C@H]1C[C@@H]3O` the Potency [2] was “inactive”, the outcome [9] was “inactive” and the Potency [10] was “inactive”. For the same compound, the outcome [11] was “inactive”.

In the case of `C[S+](C)CCC(N)C(=O)O` (stereo not given), the outcome [9] is reported as “inactive”, the Potency [10] is reported as “inactive” and the outcome [11] is reported as “inactive”.

With `COc1ccc(Nc2cc(-c3cnc(N)nc3)nc(N3CCOCC3)n2)cn1` the Potency [12] was 341 nM (active).

For `Cc1ccc2nc(NCCN)c3ncc(C)n3c2c1`, the Potency [12] was 19200 nM (active).
